Compound activity (PubChem BioAssay)
Shown are actives, neighbours in structure and some others; about 4.1% of the full set was active somewhere.
MEKK2mut PB1 HTS: signal of MEK5 binding to mutant human MEKK2 PB1 domain; percent response, % at 10 µM; AID 1530; bead flow cytometry, Alexa488-MEK5 binding to MEKK2 mutant; 0.35% of 290,000 active; in the data active means percent response above about 24%, passing the limit was not always enough
MEKK2 WT-MEK5: raises or lowers MEK5 binding to wildtype human MEKK2 PB1 domain. Q9Y2U5. binding response (% of control), % at 10 µM. bead flow cytometry, Alexa488-MEK5 binding to MEKK2 WT; actives lie on both sides. 1.1% of 290,000 active; in the data active means binding response below about 67% or above about 130%
CHT block: human CHT choline transport inhibition; 0.86% of 310,000 active; Q9GZV3; B-score at 10 µM; AID 488975; CHT-expressing cells, membrane potential dye, choline response; active compounds read low;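 active means B-score over 3 SD under the library average, and starting fluorescence ratio not unusually high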;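 further: choline stimulus applied at its EC90 after an EC20 pre-addition; B-score computed on integrated fluorescence ratio after choline addition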
CHT PAM: allosteric activators of human choline transporter CHT. B-score at 10 µM. Q9GZV3. 0.49% of 310,000 active. AID 488977. CHT-expressing cells, membrane potential dye, choline EC20; active compounds read high; LV-AA mutant CHT in HEK293 cells;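 active means initial fluorescence not abnormally high and integrated response B-score, plate-corrected, over 3 SD above library mean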
MEKK3 PB1 HTS: modulators (inhibitors or enhancers) of MEK5 binding to human MEKK3 PB1 domain | AID 1529 | binding response (% of control), % at 10 µM | 1.4% of 290,000 active | bead-based flow cytometry, Alexa488-MEK5 binding to MEKK3; actives lie on both sides; 0 = blocked by unlabeled MEK5, 100 = vehicle;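 active means binding response more than 3 SD above or below the average of its plate-row segment, actives on both sides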;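 further: Alexa488 bead fluorescence after subtracting the streptavidin-only scavenger bead signal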
Target sequence (Q99759 whole entry, looked up, the tested form may be a part): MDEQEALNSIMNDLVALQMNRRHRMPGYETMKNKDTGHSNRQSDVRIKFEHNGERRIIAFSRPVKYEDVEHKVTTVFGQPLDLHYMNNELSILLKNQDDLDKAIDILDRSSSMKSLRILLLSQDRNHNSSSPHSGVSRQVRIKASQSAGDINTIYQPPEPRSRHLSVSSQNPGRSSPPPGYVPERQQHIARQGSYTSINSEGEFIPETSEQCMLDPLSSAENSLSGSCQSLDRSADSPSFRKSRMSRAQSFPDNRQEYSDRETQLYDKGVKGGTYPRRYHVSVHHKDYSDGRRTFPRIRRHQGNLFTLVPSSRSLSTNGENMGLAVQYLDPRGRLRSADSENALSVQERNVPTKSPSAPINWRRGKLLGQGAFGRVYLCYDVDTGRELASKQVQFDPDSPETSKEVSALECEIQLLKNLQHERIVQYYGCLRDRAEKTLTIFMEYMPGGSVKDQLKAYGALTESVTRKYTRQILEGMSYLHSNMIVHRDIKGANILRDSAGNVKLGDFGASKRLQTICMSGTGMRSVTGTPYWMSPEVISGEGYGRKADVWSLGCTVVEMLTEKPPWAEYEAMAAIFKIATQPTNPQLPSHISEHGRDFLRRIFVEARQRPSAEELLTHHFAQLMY
SUMO Mot1 rescue: inhibitors of SUMOylation pathway: yeast Mot1-301 growth rescue | S. cerevisiae Mot1-301 growth rescue, ATP luminescence, 38.5C; percent above DMSO median, 100 means doubled | growth rescue, % at 18.8 µM | 1% of 320,000 active | AID 2716;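 active means every valid replicate shows activation above 250% relative to neutral control wells; inactive means the rest, any valid replicate at or below 250%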;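 further: OY570 slx delta 5 strain wells were the positive control but not used for scaling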
Active calls of the source: *; i = inactive; / = not tested or not shown; + = active, no number; [ ] = another dose, or the depositor's remark.

SMILES	MEKK2mut PB1 HTS	MEKK2 WT-MEK5	CHT block	CHT PAM	MEKK3 PB1 HTS	SUMO Mot1 rescue
COc1ccc(S(=O)(=O)Nc2ccc(Cc3ccncc3)cc2)cc1C	6	107	i	i	103	9
CN(C)C(=O)CSc1nnc(NC(=O)CCc2ccccc2)s1	-4	95	i	i	96	11
CCOC(=O)C1CCN(CC(O)COc2ccc(C(C)=O)cc2)CC1 (centres undefined)	5	114	i	i	110	1
CCOC(=O)c1c(/N=C/c2cc(C)ccc2O)sc2c1CCN(C)C2	33	124	i	i	102	5
Cc1ccc(-n2c(C)cc(=O)cc2C)cc1[N+](=O)[O-]	-1	97	-8.3*	i	101	11
CCC(O)CC(C(=O)NNc1ccccc1)C(=O)NNc1ccccc1 (centres undefined)	1	101	i	i	102	268*
Cc1cc(NS(=O)(=O)c2ccc(Nc3nc(-c4sc(C)nc4C)cs3)cc2)no1	-22	-2.0*[inhibitor]	/	/	-1.0*[inhibitor]	/
N#Cc1ccc(CN2CCN(C(=O)c3ccc(S(=O)(=O)NCc4ccco4)cc3)CC2)cc1	/	/	/	/	/	-15
COc1cc2ccccc2cc1C(=O)N(CCN(C)C)c1nc2c(OC)ccc(OC)c2s1	24*	147*	i	i	104	8
CCOc1ccc(S(=O)(=O)N2CCN(Cc3ccc4c(c3)OCO4)CC2)cc1C	-7	95	i	i	98	328*
Cc1ccc(-c2cc(C(F)F)n3ncc(C(=O)N4CCCCC4c4cccnc4)c3n2)cc1 (centres undefined)	-1	99	i	i	102	548*
N#Cc1cc2[nH]c3ccccc3c2[n+](-c2ccc([N+](=O)[O-])cc2)c1N	-14	85	i	8.8*	93	3
O=C(CCn1c(=O)oc2ccccc21)NC1=NCCS1	2	100	i	i	102	342*
CCOc1cccc2cc(C(=O)N3CCc4ccccc43)c(=O)oc12	8	5.0*	i	i	100	21
Cc1ccc(S(=O)(=O)NCC(=O)N(CC(=O)NCC2CCCO2)Cc2ccc(Cl)cc2)cc1 (centres undefined)	6	102	i	i	101	-5
CC(C)C(=O)Nc1ccc(S(=O)(=O)N2CCC(c3nc4ccccc4[nH]3)CC2)cc1	/	/	i	i	/	3
O=C(NCc1ccccc1Cl)C1CCC(CNc2nc(=S)[nH]c3ccccc23)CC1 (centres undefined)	-12	14*	i	i	70	-25
CC(C)C(NC(=O)C12CC3CC(CC(C3)C1)C2)C(=O)NC1=NCCS1 (centres undefined)	2	100	i	i	98	/
Cc1c(NC(=O)C(=O)/C=C(\O)c2ccc(Cl)cc2)c(=O)n(-c2ccccc2)n1C	-2	102	i	i	99	294*
CCc1ccc(N(C(=O)c2snc(C(N)=O)c2N)C(C(=O)NCC2CCCO2)c2ccco2)cc1 (centres undefined)	-4	97	i	i	99	10
CC(=O)Nc1cccc(OCC(=O)Nc2sccc2C(N)=O)c1	6	96	i	i	100	5
Cc1ccc(NC(=O)CN2C(=O)N/C(=C/c3ccc(C)o3)C2=O)cc1	-10	80	i	i	79	20
Cc1ccc(N/C=C2/Sc3ccccc3NC2=O)cc1	-3	100	i	i	101	-12
C#CCn1c(=O)cc(C)c2ccccc21	1	103	i	i	103	/
C[C@H](CCC(=O)O)[C@H]1CC[C@H]2[C@@H]3CC[C@@H]4C[C@H](O)CC[C@]4(C)[C@H]3C[C@H](O)[C@]12C	-1	98	-6.5*	i	101	422*
SMILES	MEKK2mut PB1 HTS	MEKK2 WT-MEK5	CHT block	CHT PAM	MEKK3 PB1 HTS	SUMO Mot1 rescue
COc1ccccc1NC(=O)C(C)OC(=O)C1COc2ccccc2O1 (centres undefined)	/	/	/	/	/	-5
COC(=O)CCC(=O)OC1(C)C(=O)C2=CN(Cc3ccccc3)C(c3ccc(OC)cc3)=CC2=C(Br)C1=O (centres undefined)	-4	-6.0*	i	i	90	16
COc1cc(/C=C2\S/C(=N/S(=O)(=O)c3ccc(C)cc3)NC2=O)c([N+](=O)[O-])cc1OC	1	102	-7.4*	i	104	-9
O=C(N/N=C/c1cccnc1)c1ccc([N+](=O)[O-])cc1	3	104	i	6.8*	99	-12
Cc1cc(C)c2c(=O)n(CC(=O)Nc3ccc(Cl)cc3)sc2n1	8	103	i	i	100	-30
COc1ccc(CCNC(=O)CCSCc2ccccc2F)cc1OC	5	109	i	i	104	263*
CCCC(=O)N1CCN(c2ccc(NC(=O)c3cc4ccccc4o3)cc2Cl)CC1	-7	94	-7.4*	i	91	12
Cc1c(NC(=O)c2c(N)sc3c2CCCC3)c(=O)n(-c2ccccc2)n1C	/	/	i	i	/	2
COc1ccc(/C=C/c2nc3ccccc3n2Cc2ccc(OC)c(OC)c2)cc1	-1	100	i	i	91	353*
O=C(Cn1cnc2ccccc21)N/N=C/c1cccc([N+](=O)[O-])c1	10	112	i	i	106	2
CN1CCN(C2Cc3cc(F)ccc3Sc3ccc(Cl)cc32)CC1 (centres undefined)	/	/	i	i	/	-7
COc1cccc(CN2CC(C(=O)N(C)C3CCOCC3)CCC2=O)c1 (centres undefined)	3	101	i	i	102	4
CSc1nncc(/C(C)=N\Nc2ccccc2)n1	/	/	i	i	/	297*
COc1ccc(C(=O)OCC(=O)Nc2c(C)n(C)n(-c3ccccc3)c2=O)cc1	/	/	/	/	/	-1
CC(=O)Nc1ccc(NC(=O)c2ccc(COc3ccccc3Br)o2)cc1	0	106	i	i	106	-3
CO/C([O-])=N/c1c[n+](-c2ccc(Cl)cc2)no1	0	106	i	i	109	290*
COc1ccc(CNC(=O)CN(C)S(=O)(=O)c2ccc(Cl)cc2)cc1	1	100	i	i	103	339*
COc1cc(-n2nc(C)c3c2OC(N)=C(C#N)C3c2ccccc2)c(Cl)c(Br)c1O (centres undefined)	2	99	-10*	i	104	-6
Cc1cccc(/C=C2/Sc3ccc(C(=O)NCCN4CCCC4)cc3NC2=O)c1	46*	183*	i	i	105	13
